PubChem BioAssay (NCI)
About 83,000 compounds went through this panel and 20% of them were active in at least one assay; those are over-represented in the sample as a whole.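 A percent growth of 40 corresponds to 60% growth inhibition; 0 means no net growth; -100 means all cells died. Active threshold: below 10.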 A number with no mark means an inactive call. Calls of active or inactive are those of the source.

Test system: NCI-H460 lung
Experiment: NCI-60 one-dose screen, 48 h (100 = growth as untreated, 0 = no growth, -100 = all killed)
Details: 10 µM unless noted

SMILES | growth
COc1cc2oc(-c3cccc(NC(=O)c4cc(N)ccc4Cl)c3)cc(=O)c2c(OC)c1OC | 104%
CC(C)(C)n1cc(-c2ccnc(NCCCNS(=O)(=O)c3cccc(F)c3)n2)c(-c2ccc(Cl)c(O)c2)n1 | 93.6%
COc1cccc2cc(-c3cc4ccccc4[nH]3)/c(=N\NC(=O)c3ccc(Cl)cc3)oc12 | 18.4%
Nc1nc(Nc2ccccc2SSc2ccccc2Nc2nc(N)nc(-c3ccc4ccccc4c3)n2)nc(-c2ccc3ccccc3c2)n1 | 61.1%
O=C(CN1CCN(c2cc(=O)n(-c3ccccc3)c3ccccc23)CC1)Nc1nc(-c2ccccc2)cs1 | 32.2%
CC(Nc1c(C#N)cnc2ccc(-c3cnc(N)nc3)cc12)c1ccccc1 (centres undefined) | 13.1%
CC(=O)Nc1cccc(Nc2nc(N[C@H](C)c3ccccc3)c3ccccc3n2)c1 | 41.2%
CNC1CCc2c(sc(NC(=O)c3ccc(C(C)(C)C)cc3)c2C(N)=O)C1 (centres undefined) | 2.17% (active)
COc1cc(OC)cc(C(=O)Nc2cccc(C#Cc3cccc4[nH]nc(N)c34)c2)c1 | 13%
COc1c(N2CC3CCCNC3C2)c(F)cc2c(=O)c(C(=O)N/N=C/c3ccccc3)cn(C3CC3)c12 (centres undefined) | 98.7%
COc1ccccc1-n1cc(C#N)c(N)c1C(=O)c1ccc(Br)cc1 | 79.7%
Nc1nc(-c2cccc([N+](=O)[O-])c2)c(N=Nc2ccccc2)s1 | 56.6%
COc1ccc(-c2nc3ccc(-c4nnc(SCC(=O)Nc5ccc(C(=O)/C=C/c6ccc(Cl)cc6)cc5)o4)cc3[nH]2)cc1 | 104%
CCCCCCCn1cc2c(NCCc3ccccc3)ncnc2n1 | 100%
COc1ccc(-c2nc3cc(Cl)c(Cl)cc3n2CC(=O)N=Nc2c(O)[nH]c3ccc(OC)cc23)cc1 | 56.1%
CN1CCN(Cc2ccc(NC(=O)c3cncc(C#Cc4cnn5cccnc45)c3)cc2C(F)(F)F)CC1 | 3.16% (active)
Cc1cc(C)c(N2C(=O)CC(Nc3ccc(Cl)cc3Cl)C2=O)c(C)c1 (centres undefined) | 105%

SMILES | growth
CC(=O)Nc1cccc(Nc2nc(N[C@@H](C)c3ccccc3)c3ccccc3n2)c1 | 2.67% (active)
COc1cc(-c2nn(C(C)(C)C)cc2-c2ccnc(NCCCNS(=O)(=O)c3cccc(F)c3)n2)ccc1Cl | 77.2%
NC(=O)c1cccc(-n2ccc3cc(NC(=O)Nc4ccc(N5CCOCC5)c(C(F)(F)F)c4)ccc32)n1 | 0.481% (active)
O=S(=O)(Nc1cccc2ccccc12)c1ccc(-c2cnc(C3CC3)o2)cc1 | 11.2%
CCOC(=O)c1c(N)c(C#N)cn1-c1cc(OC)c(OC)c(OC)c1 | 104%
COc1ccc([C@H]2c3[nH]c4ccccc4c3C[C@H]3C(=O)N(C4CCN(Cc5c(Cl)cccc5Cl)CC4)CC(=O)N23)c(OC)c1 | 99.1%
COc1ccc2c(c1)c(-c1cc(N)n3nc(-c4cn(C)c5ccc(OC)cc45)cc3n1)cn2C | -64.3% (active)
COc1cc2c(cc1OC)C(Sc1ccc(C)cc1)c1c(nc(N)c(C#N)c1N)O2 (centres undefined) | -54.9% (active)
C[C@@H](Nc1c(C#N)cnc2ccc(-c3cnc(Cl)c(NS(C)(=O)=O)c3)cc12)c1ccccc1 | 2.56% (active)
Cc1ccc(NC(=O)N[C@@H](Cc2cc(F)cc(F)c2)C(=O)NC2C(=O)N3C[C@H](O)C[C@H]3C(=O)N3CCCC[C@H]3C(=O)N[C@@H](CO)C(=O)N3C[C@H](C)C[C@H]3C(=O)O[C@H]2C)c(F)c1 (some centres undefined) | 37.3%
O=C(NCc1ncc[nH]1)c1ccc(-c2nc3ccc4[nH]ncc4c3c3c2CCCC3)cc1 | 8.85% (active)
CCO/C=N/C1=C(C#N)C(c2ccc(F)cc2)c2sc3c(C)cccc3c2O1 (centres undefined) | 4.32% (active)
c1cn2c(ccc3nc(-c4cn[nH]c4)c4c(c32)CCCC4)n1 | 43.9%
O=c1[nH]c2ccccc2cc1CSc1ccccc1Nc1nccc(-c2ccc(Cl)cc2)n1 | 97.5%
Cn1ccnc1C(=O)/C=C/c1ccc(NC(=O)c2c(F)c(F)c(F)c(F)c2F)cc1 | 105%
Cc1noc(C)c1CSc1nc2ccccc2n1-c1ccccc1 | 107%
Cn1cc(CNc2nc3ccc(OC/C(=C/F)CN)cc3o2)ccc1=O | 108%
